The nature of experiment [1]: rapamycin-like changes in RPL19A-GFP expression – cell-based, S. cerevisiae, multiplex flow cytometry, primary screen (AID 1862; in the data active = percent of DMSO control GFP below about 86%;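 also: lower values mimic rapamycin by blocking the RPL19A rise seen in DMSO cells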). Particulars: S. cerevisiae RPL19A-GFP strain, flow cytometry fluorescence, 3 h; at 10 µM; stronger effect = lower value.
Experiment [2] can be described thus: TOR pathway GLN3 branch reporter MEP2-GFP changes – S. cerevisiae, multiplex flow cytometry, primary screen (AID 1867;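 active = GFP response, as percent of the DMSO control, above the screen-wide mean plus 3 SD, about 139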;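 also: median GFP channel fluorescence of barcode-gated MEP2-GFP cells measured by flow cytometry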). The conditions noted are these: S. cerevisiae MEP2-GFP strain, 3 h, at 10 µM, stronger effect = higher value, 100% means same as DMSO wells. Background: A flow cytometer gives signals particle by particle.
A short description of experiment [3]: TOR pathway RTG branch CIT2 reporter changes – S. cerevisiae, GFP fusion, multiplex flow cytometry, primary screen (AID 1870;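 active = percent response above a set limit, the screen-wide mean plus 3 SD, cut at about 130% in these data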;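 also: barcoded CIT2-GFP strain pooled with four other GFP strains with rapamycin as positive control; median GFP fluorescence per well over plate mean of DMSO wells so 100% = DMSO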). Particulars: S. cerevisiae CIT2-GFP expression, 3 h, at 10 µM, stronger effect = higher value.
Experiment [4] is described as follows: TOR pathway LAP4-GFP level changes – S. cerevisiae, multiplex flow cytometry, primary screen (AID 1873;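 active = GFP signal, as percent of the solvent control, above the screen mean plus 3 SD, about 149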). The conditions noted are these: S. cerevisiae LAP4-GFP expression, 3 h, at 10 µM, stronger effect = higher value.
Experiment [5] is described as follows: yeast AGP1-GFP level changes, GLN3 branch – cell-based, multiplex flow cytometry, S. cerevisiae, primary screen (AID 1887;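 active = GFP signal above the screen-wide mean plus 3 SD, that is over about 124.5% of the solvent control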;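 also: AGP1-GFP fusion strain of S. cerevisiae within a five-strain barcoded multiplex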). The conditions noted are these: 3 h, at 10 µM, stronger effect = higher value.
Experiment [6] in a line: reduced mouse 2C T cell binding to pMHC/ICAM-1 vesicles – MLPCN validation set, flow cytometry, LFA-1/ICAM-1 modulator project, pilot screen (AID 2523;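 active = response below a set limit, under 55% cells CD8-positive and vesicle-bound, and CD8 cells' 90th-percentile brightness under 279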;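 as to vesicle binding response: mean PE anti-B7-1 fluorescence of CD8+ cells relative to row control; 100% = QL9-loaded vesicles with DMSO vehicle in the same plate row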). The conditions noted are these: 2C mouse CD8+ T cells, at 7 µM, stronger effect = lower value; double positive events: measured here: CD8+/vesicle+ event percentage.
The target in experiment [7] is Integrin beta-1 (Homo sapiens) + Integrin alpha-4 (Homo sapiens) (UniProt P13612+P05556). The experiment is described as follows: alpha4beta1 integrin LIBS antibody binding reduction – U937 cells, HUTS-21 mAb, flow cytometry, validation set, VLA-4 allosteric modulator project, pilot screen (AID 2674;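 active = inhibition above 50%, about 3 SD of the validation set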;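 also: antibody binding induced by the VLA-4 ligand LDV present at three times its Kd; 0% = LDV ligand with antibody and no compound and 100% = antibody without LDV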). Particulars: HUTS-21 LIBS mAb binding, at 6.7 µM, stronger effect = higher value, binding induced by LDV ligand.

Experiment [8] can be described thus: calorie-restriction mimetic ROS inhibitors, yeast – validation compound set, pilot screen (AID 2706;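 active = superoxide response below 65% of plate, a cut near 3 SD across the whole screen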;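 also: yeast exposed to compound for one week at 30 degrees C before staining; 100% = mean of all compound wells on the same plate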). Particulars: S. cerevisiae aging, superoxide DHE fluorescence; at 10 µM, stronger effect = lower value.
For experiment [9], the target named is Beta-adrenergic receptor kinase 1 (Homo sapiens) (UniProt P25098). The experiment is described as follows: GRK2 binders displacing RNA aptamer, biochemical, validation, human GRK2, bead flow cytometry (AID 488806;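 active = aptamer binding inhibition above 30%, about 3 SD of noise from non-fluorescent compounds; inactive = inhibition at or below 30%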). Particulars: bead-bound GRK2, FAM-aptamer displacement, at 10 µM, stronger effect = higher value.
Experiment [10] addresses Beta-2 adrenergic receptor (Homo sapiens) (UniProt P07550). Kind of experiment: agonist-induced loss of surface beta2AR – cell-based, FAP fluorogen, flow cytometry, validation set, pilot screen (AID 504459;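 active = percent response above 42, roughly 3 SD of non-fluorescent test compounds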;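 also: agonist-driven loss of surface beta2AR via internalization measured by FAP dye flow cytometry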). Particulars: Am2.2-beta2AR cells, at 10 µM, stronger effect = higher value.
The nature of experiment [11]: cytosolic pH regulators acting via V-ATPase – S. cerevisiae, pHLuorin, HTS validation (AID 504600; in the data active = response above about 15%;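 also: plate controls were DMSO for no effect and reference compound for full effect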). Particulars: V-ATPase proton transport, at 10 µM, stronger effect = higher value.
Experiment [12] concerns anti-desmoglein-3 scFv antibody binding to human DSG3. The experiment is described as follows: blockers of pathogenic pemphigus antibody–desmoglein-3 binding – biochemical, validation compound set, bead-based, flow cytometry, pilot screen (AID 588368;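 active = binding below the plate cutoff, the plate median minus 3 SD, with a reading above zero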;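 also: signal is the median channel fluorescence of bead-bound GFP antibody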). The conditions noted are these: Protein G beads, DSG3-Fc, scFv-GFP binding, at 10 µM, stronger effect = lower value.
The nature of experiment [13]: Nile Red efflux blockade in pump-expressing yeast – validation compound set, multiplex, phenotypic, pilot screen (AID 588506;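 active = efflux inhibition above 0.42, the validation set average plus 4 SD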;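 also: Nile Red retained in cells so higher fluorescence means more efflux inhibition; 0 = negative control wells and 1 = enniatin B 25 µM full block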). Particulars: S. cerevisiae pump-expressing triplex, Nile Red efflux flow cytometry; at 10 µM; stronger effect = higher value; the pumps come from Candida albicans.
Experiment [14] has as its target ATP-binding cassette sub-family B member 6 (Homo sapiens) (UniProt Q9NP58). Kind of experiment: blockers of ABCB6-driven porphyrin uptake – K562-ABCB6 cells, flow cytometry, validation set, pilot screen (AID 588550;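 active = inhibition above the screen-wide mean plus 3 SD, about 51%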;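 also: 0% = DMSO wells and 100% = benzethonium chloride 70 µM positive control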). The conditions noted are these: K562-ABCB6 porphyrin accumulation, 1 h, at 10 µM, stronger effect = higher value.
Experiment [15] in a line: AML differentiation inducers, ER-HoxA9 marrow cells – cell-based, GFP/MAC1 double positive, flow cytometry, validation set, primary screen (AID 588685).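 Also: compound exposure lasts four days before antibody staining and flow analysis; 0% = DMSO wells and 100% = 5 µM fulvestrant positive control.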 Particulars: stronger effect = higher value, normalized: vehicle 0, fulvestrant 100.
Experiment [16] deals with AP-2 complex subunit beta (Homo sapiens) (UniProt P63010). The experiment is described as follows: beta-arrestin/AP2 interaction blockers – biochemical, validation set, GST-AP2 beads, flow cytometry, pilot screen (AID 504541;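 active = inhibition above 54%, about 3 SD of non-fluorescent compounds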;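 also: AP2 carries R879A mutation and is captured from E. coli lysate; bead-bound FITC arrestin peptide fluorescence measuring arrestin peptide binding to AP2; 0% = DMSO wells and 100% = excess unlabeled arrestin peptide control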). The conditions noted are these: FITC arrestin peptide, at 10 µM, stronger effect = higher value, AP2 beta2 appendage fragment, R879A mutant.

Structures are written as SMILES. Inconclusive results are not listed. The source made the active and inactive calls.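 The calls were made as follows, unless noted: active = differentiation response of at least 50%, scaled between solvent and reference control, from cells with both markers; inactive = the rest.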

Beta-adrenergic receptor kinase 1 (Homo sapiens), sequence (P25098 whole entry, looked up): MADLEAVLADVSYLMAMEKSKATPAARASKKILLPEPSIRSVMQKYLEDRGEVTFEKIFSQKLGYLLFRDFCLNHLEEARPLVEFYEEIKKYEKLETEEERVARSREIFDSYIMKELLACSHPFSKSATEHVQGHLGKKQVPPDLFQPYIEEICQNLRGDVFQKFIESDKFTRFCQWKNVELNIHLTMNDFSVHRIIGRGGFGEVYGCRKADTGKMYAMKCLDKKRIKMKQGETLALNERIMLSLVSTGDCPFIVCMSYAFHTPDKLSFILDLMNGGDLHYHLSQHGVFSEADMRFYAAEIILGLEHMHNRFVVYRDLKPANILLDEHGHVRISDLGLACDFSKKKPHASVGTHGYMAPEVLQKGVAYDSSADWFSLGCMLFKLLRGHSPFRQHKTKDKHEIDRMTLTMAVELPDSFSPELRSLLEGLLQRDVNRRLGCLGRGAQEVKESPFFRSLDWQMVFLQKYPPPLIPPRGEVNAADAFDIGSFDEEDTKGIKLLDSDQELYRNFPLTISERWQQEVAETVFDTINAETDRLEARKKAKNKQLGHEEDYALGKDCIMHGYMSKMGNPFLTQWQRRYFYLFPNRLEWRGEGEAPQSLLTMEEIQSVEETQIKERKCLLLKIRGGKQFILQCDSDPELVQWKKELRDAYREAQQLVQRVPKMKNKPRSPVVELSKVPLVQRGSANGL
Beta-2 adrenergic receptor (Homo sapiens), sequence (P07550 whole entry, looked up): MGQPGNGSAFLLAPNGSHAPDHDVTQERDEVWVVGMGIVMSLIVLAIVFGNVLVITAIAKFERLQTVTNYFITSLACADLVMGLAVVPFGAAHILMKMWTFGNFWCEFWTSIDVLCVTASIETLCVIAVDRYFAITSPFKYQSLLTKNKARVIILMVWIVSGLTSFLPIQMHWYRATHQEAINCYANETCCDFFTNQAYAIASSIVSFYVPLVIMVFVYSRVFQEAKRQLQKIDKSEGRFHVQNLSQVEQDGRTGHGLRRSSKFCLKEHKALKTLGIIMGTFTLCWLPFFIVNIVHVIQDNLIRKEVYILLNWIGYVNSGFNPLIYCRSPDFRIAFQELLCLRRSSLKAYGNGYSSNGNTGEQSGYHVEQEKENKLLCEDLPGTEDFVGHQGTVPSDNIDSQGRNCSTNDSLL
Integrin beta-1 (Homo sapiens) + Integrin alpha-4 (Homo sapiens), sequence (P05556 whole entry, looked up): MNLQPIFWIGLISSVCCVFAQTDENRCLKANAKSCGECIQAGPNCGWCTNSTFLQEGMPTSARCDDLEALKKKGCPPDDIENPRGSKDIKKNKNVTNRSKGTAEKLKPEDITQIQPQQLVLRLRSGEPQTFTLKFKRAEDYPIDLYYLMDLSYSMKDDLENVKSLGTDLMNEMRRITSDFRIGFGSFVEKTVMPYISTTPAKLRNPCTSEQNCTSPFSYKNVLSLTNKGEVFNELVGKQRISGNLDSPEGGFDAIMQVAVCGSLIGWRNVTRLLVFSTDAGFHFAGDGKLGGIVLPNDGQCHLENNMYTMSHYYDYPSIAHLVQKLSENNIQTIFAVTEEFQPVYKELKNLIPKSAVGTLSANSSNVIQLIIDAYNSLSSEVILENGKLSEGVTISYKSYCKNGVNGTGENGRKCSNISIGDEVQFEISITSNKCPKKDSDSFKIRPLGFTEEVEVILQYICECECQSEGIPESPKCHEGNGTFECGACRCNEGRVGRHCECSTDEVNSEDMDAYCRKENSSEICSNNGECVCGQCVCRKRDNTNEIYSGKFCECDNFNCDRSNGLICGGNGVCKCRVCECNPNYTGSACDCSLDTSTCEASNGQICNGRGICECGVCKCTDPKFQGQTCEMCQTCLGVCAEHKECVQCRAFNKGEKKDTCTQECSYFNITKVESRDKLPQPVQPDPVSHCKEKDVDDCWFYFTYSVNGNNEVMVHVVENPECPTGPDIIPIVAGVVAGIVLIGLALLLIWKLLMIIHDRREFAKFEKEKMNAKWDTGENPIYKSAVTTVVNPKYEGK
Integrin beta-1 (Homo sapiens) + Integrin alpha-4 (Homo sapiens), sequence (P13612 whole entry, looked up): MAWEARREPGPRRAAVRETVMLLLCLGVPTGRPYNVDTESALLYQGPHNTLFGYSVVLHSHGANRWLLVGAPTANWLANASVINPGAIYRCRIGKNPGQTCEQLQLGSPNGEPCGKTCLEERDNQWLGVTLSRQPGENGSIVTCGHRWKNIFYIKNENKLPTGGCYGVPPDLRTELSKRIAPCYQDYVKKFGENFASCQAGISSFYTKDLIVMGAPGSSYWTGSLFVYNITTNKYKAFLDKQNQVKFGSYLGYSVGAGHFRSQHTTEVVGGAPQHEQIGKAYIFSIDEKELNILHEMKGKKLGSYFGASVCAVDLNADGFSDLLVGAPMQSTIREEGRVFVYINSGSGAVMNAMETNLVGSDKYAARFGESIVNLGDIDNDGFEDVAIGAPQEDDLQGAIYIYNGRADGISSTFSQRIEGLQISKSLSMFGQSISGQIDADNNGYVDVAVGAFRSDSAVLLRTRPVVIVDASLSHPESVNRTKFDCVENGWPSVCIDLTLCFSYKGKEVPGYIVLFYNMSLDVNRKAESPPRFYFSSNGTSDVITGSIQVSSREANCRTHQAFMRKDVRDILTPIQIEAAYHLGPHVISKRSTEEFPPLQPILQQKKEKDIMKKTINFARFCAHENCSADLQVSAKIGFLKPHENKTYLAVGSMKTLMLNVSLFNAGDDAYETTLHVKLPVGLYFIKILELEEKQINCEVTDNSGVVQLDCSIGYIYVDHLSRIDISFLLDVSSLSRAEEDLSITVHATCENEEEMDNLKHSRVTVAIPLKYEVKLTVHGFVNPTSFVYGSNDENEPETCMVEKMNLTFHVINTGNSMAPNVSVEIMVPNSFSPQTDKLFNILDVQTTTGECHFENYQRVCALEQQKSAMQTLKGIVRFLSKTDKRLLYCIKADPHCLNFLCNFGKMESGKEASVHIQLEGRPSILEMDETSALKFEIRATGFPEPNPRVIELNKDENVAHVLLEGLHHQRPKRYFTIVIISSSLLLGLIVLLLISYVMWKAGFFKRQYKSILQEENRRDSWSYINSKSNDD
AP-2 complex subunit beta (Homo sapiens), sequence (P63010 whole entry, looked up, the tested form may be a part, one chain of several): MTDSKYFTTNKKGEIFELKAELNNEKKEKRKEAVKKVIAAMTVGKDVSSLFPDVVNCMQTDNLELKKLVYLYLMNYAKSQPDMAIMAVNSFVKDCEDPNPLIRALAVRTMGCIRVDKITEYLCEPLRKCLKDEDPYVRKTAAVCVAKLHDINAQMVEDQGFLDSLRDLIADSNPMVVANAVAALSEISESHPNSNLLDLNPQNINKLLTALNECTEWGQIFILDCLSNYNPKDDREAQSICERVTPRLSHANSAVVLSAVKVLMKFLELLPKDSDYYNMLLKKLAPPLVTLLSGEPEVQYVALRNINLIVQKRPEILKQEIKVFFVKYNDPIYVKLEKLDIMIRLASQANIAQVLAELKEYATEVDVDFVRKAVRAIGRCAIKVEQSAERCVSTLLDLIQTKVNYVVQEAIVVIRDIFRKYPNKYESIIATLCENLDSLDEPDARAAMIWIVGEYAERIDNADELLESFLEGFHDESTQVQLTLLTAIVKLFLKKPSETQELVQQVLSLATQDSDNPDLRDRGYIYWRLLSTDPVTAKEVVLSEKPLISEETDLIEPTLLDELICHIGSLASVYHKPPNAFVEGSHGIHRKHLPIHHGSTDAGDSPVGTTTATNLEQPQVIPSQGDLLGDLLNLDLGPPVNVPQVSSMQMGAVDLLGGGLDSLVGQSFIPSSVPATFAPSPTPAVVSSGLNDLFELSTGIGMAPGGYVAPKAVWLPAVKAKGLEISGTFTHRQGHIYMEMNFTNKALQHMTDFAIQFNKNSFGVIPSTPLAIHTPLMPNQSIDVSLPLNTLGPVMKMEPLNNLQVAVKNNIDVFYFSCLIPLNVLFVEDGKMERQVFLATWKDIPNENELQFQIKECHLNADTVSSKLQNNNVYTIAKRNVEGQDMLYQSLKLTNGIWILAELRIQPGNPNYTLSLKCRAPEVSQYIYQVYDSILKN
ATP-binding cassette sub-family B member 6 (Homo sapiens), sequence (Q9NP58 whole entry, looked up): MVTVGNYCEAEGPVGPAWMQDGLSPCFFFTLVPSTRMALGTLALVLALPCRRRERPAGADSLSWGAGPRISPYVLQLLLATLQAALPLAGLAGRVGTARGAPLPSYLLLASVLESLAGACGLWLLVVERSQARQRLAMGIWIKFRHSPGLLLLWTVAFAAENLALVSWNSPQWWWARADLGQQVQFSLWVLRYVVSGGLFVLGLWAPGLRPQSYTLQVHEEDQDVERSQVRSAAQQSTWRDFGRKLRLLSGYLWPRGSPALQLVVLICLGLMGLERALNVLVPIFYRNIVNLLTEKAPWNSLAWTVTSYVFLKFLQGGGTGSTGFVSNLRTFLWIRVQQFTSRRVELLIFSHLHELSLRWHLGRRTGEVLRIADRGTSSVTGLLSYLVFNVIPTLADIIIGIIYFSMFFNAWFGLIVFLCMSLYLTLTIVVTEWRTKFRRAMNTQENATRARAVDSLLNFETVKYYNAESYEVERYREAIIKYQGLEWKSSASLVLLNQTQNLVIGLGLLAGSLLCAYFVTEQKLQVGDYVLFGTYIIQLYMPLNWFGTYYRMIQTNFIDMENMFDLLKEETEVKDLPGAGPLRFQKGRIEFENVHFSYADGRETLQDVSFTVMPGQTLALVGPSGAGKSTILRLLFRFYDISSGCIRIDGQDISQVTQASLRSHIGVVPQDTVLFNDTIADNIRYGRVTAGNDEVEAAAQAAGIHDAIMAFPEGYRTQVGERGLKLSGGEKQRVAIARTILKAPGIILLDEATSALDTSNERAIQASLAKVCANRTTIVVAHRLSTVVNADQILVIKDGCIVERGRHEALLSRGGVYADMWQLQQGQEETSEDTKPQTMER

In general, inhibition refers to the change of the read-out against control, counted positive when it falls. Regarding `COc1cc(Cl)cc2c1Sc1ccccc1/C2=C/CCN(C)C`, the percent of DMSO control GFP in experiment [1] is 97.1% (inactive). Also, the figures for the GFP response vs DMSO in experiment [2] and in [4] were 105% (inactive) and 93.7% (inactive), respectively. Also, the percent response of DMSO control in experiment [3] was 94.9% (inactive). In experiment [5], the GFP response, % of DMSO is 92.6% (inactive). In [6], this molecule gave a double positive events of 63.9%. Further, in experiment [6], the vesicle binding response was 1310% (inactive). The inhibition was -7.47% (inactive) in experiment [7] and 0% (inactive) in [14]. The superoxide response (% of plate) in [8] was 104% (inactive). Also, the aptamer binding inhibition in [9] was -8% (inactive). In addition, the response was 20% (inactive) in [10] and 0.4% (inactive) in experiment [11]. Further, in experiment [12], the binding (% of control) was 110% (inactive). The efflux inhibition (fraction of control) in experiment [13] is -0.09 (inactive). For the same molecule, the differentiation response in [15] is -2.64% (inactive).
In the case of `CC(C)C[C@H](NC(=O)NC(C)C)C(=O)O`, in [1], the percent of DMSO control GFP was 103% (inactive). In addition, the GFP response vs DMSO in [2] is 105% (inactive); in experiment [4], 95.9% (inactive). Also, the percent response of DMSO control in experiment [3] is 95.5% (inactive). For the same molecule, the GFP response, % of DMSO in experiment [5] was 99.8% (inactive). In addition, the double positive events in experiment [6] came out at 60.1%. The vesicle binding response in experiment [6] is 136% (inactive). Moreover, the inhibition in experiment [7] was 9.63% (inactive); in experiment [16], -6.27% (inactive); in experiment [14], 0% (inactive). Further, the superoxide response (% of plate) in experiment [8] was 111% (inactive). The aptamer binding inhibition in experiment [9] was -1% (inactive). For the same molecule, the results for the response in [10] and in [11] were 2.78% (inactive) and -3.73% (inactive), respectively. Moreover, in experiment [12], the binding (% of control) was 96.8% (inactive). In addition, the efflux inhibition (fraction of control) in experiment [13] was -0.12 (inactive). Besides, the differentiation response in experiment [15] is -10.4% (inactive).
For `Nc1nc2c(ncn2COC(CO)CO)c(=O)[nH]1`, in experiment [1], the percent of DMSO control GFP is 97.3% (inactive). Also, the GFP response vs DMSO in [2] was 106% (inactive); in experiment [4], 125% (inactive). The percent response of DMSO control in experiment [3] was 96.4% (inactive). Also, the GFP response, % of DMSO in experiment [5] is 119% (inactive). This molecule registered a double positive events in [6] of 60.3%. For the same molecule, the vesicle binding response in experiment [6] is 212% (inactive). The inhibition in [7] is -11.3% (inactive); in experiment [16], -16.5% (inactive); in [14], 5% (inactive). In addition, the superoxide response (% of plate) in experiment [8] was 106% (inactive). Also, the aptamer binding inhibition in experiment [9] was -6% (inactive). In addition, the figures for the response in experiment [10] and in experiment [11] were -20.9% (inactive) and -2.35% (inactive), respectively. Moreover, the binding (% of control) in experiment [12] was 98% (inactive). Moreover, in [15], the differentiation response is -10.9% (inactive).
With `COc1ccc(CN(CCN(C)C)c2ccccn2)cc1`, the percent of DMSO control GFP in experiment [1] is 102% (inactive). Moreover, the figures for the GFP response vs DMSO in experiment [2] and in experiment [4] were 107% (inactive) and 103% (inactive), respectively. For the same molecule, the percent response of DMSO control in experiment [3] was 108% (inactive). The GFP response, % of DMSO in experiment [5] is 107% (inactive). The double positive events in experiment [6] was 60.3%. The vesicle binding response in experiment [6] was 60% (inactive). Moreover, the inhibition is 2.66% (inactive) in experiment [7], -5.39% (inactive) in experiment [16] and 4% (inactive) in experiment [14]. Moreover, in experiment [8], the superoxide response (% of plate) was 109% (inactive). Besides, the aptamer binding inhibition in experiment [9] was 0% (inactive). Further, the response is -10.3% (inactive) in experiment [10] and 0.3% (inactive) in experiment [11]. The binding (% of control) in [12] was 99.3% (inactive). For the same molecule, the differentiation response in experiment [15] is 2.2% (inactive).
In the case of `Cc1ncc([N+](=O)[O-])n1CCO`, the percent of DMSO control GFP in experiment [1] was 99.6% (inactive). For the same molecule, the GFP response vs DMSO was 93.8% (inactive) in experiment [2] and 97.4% (inactive) in experiment [4]. Besides, the percent response of DMSO control in experiment [3] is 105% (inactive). In [5], the GFP response, % of DMSO is 94.6% (inactive). Further, the double positive events in experiment [6] came out at 59.8%. Besides, in [6], the vesicle binding response was 172% (inactive). Also, the inhibition in experiment [7] was 10% (inactive); in experiment [16], -1.26% (inactive); in experiment [14], 5% (inactive). Besides, the superoxide response (% of plate) in experiment [8] was 98.8% (inactive). Besides, the aptamer binding inhibition in experiment [9] was 1% (inactive). The response in experiment [11] is 3.07% (inactive). In addition, the binding (% of control) in experiment [12] is 93.1% (inactive). Further, the efflux inhibition (fraction of control) in experiment [13] is 0.18 (inactive). Further, the differentiation response in experiment [15] is -9.89% (inactive).
